Measured values reported in PubChem BioAssay (NCATS).
Results filed as inconclusive are left out. Activity calls are given as the source filed them. Unless noted, calls come from the whole dose curve; as a rule, active = well fitted curve in the direction sought with a large enough effect; inconclusive = small, poorly fitted or top-dose-only effect, or another doubt; inactive = no such curve, though single readings can be large; an effect the other way counts as inactive or inconclusive.

What was measured:
[1] = S16 Schwann cell PMP22 intronic element beta-lactamase assay (AID 624044; calls by dose curve;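 note: 0% = DMSO and -100% = potassium clavulanate positive control; nearly all actives have a fitted effect of over 15% in size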)
Outline: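 Beta-lactamase reporter under a PMP22 intronic regulatory element in stable S16 rat Schwann cells; 24 h compound exposure. 460 nm blue signal normalized between DMSO (0%) and potassium clavulanate, with 535 nm FRET tracking viability; curves classed by r2 and response.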

[2] = qHTS assay for small molecule activators of the p53 signaling pathway (AID 651743; active = well fitted activation curve with a large enough effect in the signal ratio, not every such curve was filed as active; the % refers to the signal ratio; note: % of control where 0% means no effect); settings: HCT-116 p53RE-bla, beta-lactamase FRET ratio, 16 h; activation: stronger effect = higher value
Outline: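 Here HCT-116 cells with an integrated p53-responsive beta-lactamase gene were incubated with compounds (16 hours, 37 C) after a 5-hour plating period; beta-lactamase activity was detected as fluorescence intensity via B/G FRET substrate.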

[3] = qHTS assay for small molecule activators of the nuclear factor-kappa B (NF-kB) signaling pathway (AID 651749; active = well fitted activation curve with a large enough effect in the signal ratio; the % refers to the signal ratio; note: % of control where 0% means no effect); settings: NF-kB-bla ME-180 cells, beta-lactamase FRET ratio, 16 h; stronger effect = higher value
Outline: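 Beta-lactamase reporter expression, controlled by NF-kB response elements in ME-180 cells, was quantified fluorometrically via FRET disruption; cells at 2,000/well had been incubated with 23 nL test compound for 16 hr.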

[4] = qHTS assay for small molecule disruptors of the mitochondrial membrane potential - 1 hr assay (AID 651754; calls by dose curve; note: % is set by controls: 0 for no effect and ±100 for the full control effect; nearly all actives have a fitted effect of over 35% in size)
Outline: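 Read-out: dye fluorescence at 490 nm ex/535 nm em (monomers) and 540 nm ex/590 nm em (aggregates) in HepG2 cells. Compound exposure 1 hr at 37C, followed by 30 min dye loading.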

[5] = qHTS assay for small molecule disruptors of the mitochondrial membrane potential - 5 hr assay (AID 651755; calls by dose curve; note: % is set by controls: 0 for no effect and ±100 for the full control effect; nearly all actives have a fitted effect of over 40% in size)
Outline: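 Seed HepG2 overnight, add compound, incubate 5 hr at 37C and 5% CO2, stain 30 min with Mito-MPS, then measure monomer (490/535 nm) and aggregate (540/590 nm) fluorescence.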

[6] = molecular target: Tumor necrosis factor (Homo sapiens) (UniProt P01375); experiment: qHTS assay to identify small molecules that stimulate Tumor Necrosis Factor-alpha (TNF-alpha) secretion (AID 651757; active = well fitted curve in the direction sought with a large enough effect in the signal ratio; the % refers to the signal ratio; note: potency is the fitted concentration of half-maximal effect)
Chain of Tumor necrosis factor (Homo sapiens) (P01375 whole entry, looked up): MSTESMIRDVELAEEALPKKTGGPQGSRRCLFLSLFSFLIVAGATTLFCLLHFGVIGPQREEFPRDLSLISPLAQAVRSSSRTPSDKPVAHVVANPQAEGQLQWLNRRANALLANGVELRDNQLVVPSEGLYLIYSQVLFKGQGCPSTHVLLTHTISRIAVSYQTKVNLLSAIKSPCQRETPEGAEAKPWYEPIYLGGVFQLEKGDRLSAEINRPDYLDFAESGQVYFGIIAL
Outline: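 THP-1 cells, 3000/well; compound 17 hrs, 37 C; add cryptate/XL665 anti-TNF-alpha antibody pair; 3 hr RT; TR-FRET (HTRF) read of secreted TNF-alpha. Quantitative HTS format.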

[7] = qHTS assay for environmental chemicals that activate the Aryl hydrocarbon Receptor (AhR) signaling pathway (AID 651777); settings: 1A2-DRE human hepatoma cells, luciferase, 24 h; activation: stronger effect = higher value; note: % of control where 0% means no effect; nearly all actives have a fitted effect of over 15% in size
Outline: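 Luminescence read-out: One-Glo added for 30 min at RT after 24 hr compound treatment (37 C, 5% CO2) of human hepatoma cells expressing a DRE/CYP1A2 promoter–luciferase reporter; increased signal indicates AhR activation.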

[8] = molecular target: Peroxisome proliferator-activated receptor alpha (Homo sapiens) (UniProt Q07869); experiment: qHTS assay for small molecule agonists of the peroxisome proliferator-activated receptor alpha (PPARalpha) signaling pathway (AID 651778); settings: PathHunter PPARalpha complementation, chemiluminescence, 6 h; stronger effect = higher value; note: % of control where 0% means no effect
Chain of Peroxisome proliferator-activated receptor alpha (Homo sapiens) (Q07869 whole entry, looked up): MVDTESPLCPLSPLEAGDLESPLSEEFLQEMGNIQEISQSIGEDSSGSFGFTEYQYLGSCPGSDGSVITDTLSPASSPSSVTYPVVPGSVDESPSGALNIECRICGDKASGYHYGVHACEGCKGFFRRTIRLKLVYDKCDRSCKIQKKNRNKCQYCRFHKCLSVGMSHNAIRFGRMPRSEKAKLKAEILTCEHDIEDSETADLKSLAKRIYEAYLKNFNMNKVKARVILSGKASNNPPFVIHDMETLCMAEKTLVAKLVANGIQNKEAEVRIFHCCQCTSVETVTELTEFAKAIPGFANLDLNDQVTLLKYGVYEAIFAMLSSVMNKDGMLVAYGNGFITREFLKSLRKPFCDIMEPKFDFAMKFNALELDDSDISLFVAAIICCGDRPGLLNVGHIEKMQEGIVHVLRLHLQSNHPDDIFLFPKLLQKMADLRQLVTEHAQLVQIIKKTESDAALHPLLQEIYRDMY
Outline: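 Cells plated at 2,000/well and held overnight at 37 C, 5% CO2, then compound added by pin tool for 6 hr; after PathHunter detection reagent and 60 min at room temperature, chemiluminescence from enzyme complementation was read.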

[9] = qHTS assay for small molecule agonists of the antioxidant response element (ARE) signaling pathway measured by Nrf2-dependant transcriptional activity (AID 720636; active = well fitted curve in the direction sought with a large enough effect in the repeat runs; an effect the other way counts as inactive or inconclusive;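 note: HepG2 cells with an ARE-driven luciferase reporter; % of control where 0% means no effect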)
Outline: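 HepG2 ARE-luc reporter line, 1% dialyzed FBS; 6 hr attachment at 37 C, compound pinned in, 16 hr at 37 C/5% CO2; ONE-Glo, 30 min RT, luminescence read.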

[10] = qHTS assay for small molecule antagonists of the retinoid-related orphan receptor gamma (ROR-gamma) signaling pathway - cell viability counter screen (AID 720652; active = well fitted curve in the direction sought with a large enough effect in the repeat runs; an effect the other way counts as inactive or inconclusive;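 note: CHO reporter cells with doxycycline-induced ROR-gamma expression; compound exposure lasted 16 hr before ATP read; % is set by controls: 0 for no effect and ±100 for the full control effect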)
Outline: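 CHO RORE-LUC/TET-ROR line, 1,000 cells/well, 37 C 5% CO2 5 hr; cpd or DMSO + doxycycline induction, 16 hr. CellTiter-Glo, 30 min RT, luminescence = ATP content.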

[11] = qHTS assay for small molecule agonists of the antioxidant response element (ARE) signaling pathway measured by Nrf2-dependant transcriptional activity - cell viability counter screen (AID 720653; active = well fitted curve in the direction sought with a large enough effect in the repeat runs; an effect the other way counts as inactive or inconclusive; note: % is set by controls: 0 for no effect and ±100 for the full control effect); settings: ARE-bla HepG2 viability, CellTiter-Glo ATP luminescence, 16 h; stronger effect = lower value
Outline: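 ARE-bla HepG2 cells (2,000/well) rested 5 hrs at 37C/5% CO2, then exposed to compounds in DMSO for 16 hrs. Viability was read in the same wells as intracellular ATP by luminescence, 30 min at room temperature after reagent addition.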

[12] = qHTS assay for cell viability of HEK293 cells (AID 743288); settings: ATP luminescence (CellTiter-Glo), 18 h, stronger effect = lower value; note: % is set by controls: 0 for no effect and ±100 for the full control effect; nearly all actives have a fitted effect of over 50% in size
Outline: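 HEK293, 18 h, 37 C, ATP luminescence. Cells at 2,000/well were allowed at least 5 h to settle before dosing; CellTiter-Glo developed 30 min at RT.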

[13] = qHTS assay for cell viability of the p53RE-bla HCT-116 cell line (AID 743292); note: % is set by controls: 0 for no effect and ±100 for the full control effect; nearly all actives have a fitted effect of over 55% in size
Outline: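 Luminescent ATP quantitation (CellTiter-Glo) served as the viability read-out; reagent was added after 16 h compound exposure at 37 C and read after 30 min at room temperature. Cells: p53RE-bla HCT-116, 4,000 per well.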

[14] = qHTS to identify inhibitors of the type 1 interferon - major histocompatibility complex class I in skeletal muscle: primary screen against the NCATS Mechanism Interrogation Plate v5.0 (MIPE) Libary (AID 1347411);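 note: plate controls were vehicle for no effect and reference inhibitor for full effect; nearly all actives have a fitted effect of over 65% in size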
Outline: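 HLA-B HiBit myoblasts, dexamethasone-free medium + 4 ng/ml IFN-b, 24 h compound, 11-pt 1:3 from 46 uM final. Readout: Nano-Glo HiBiT lytic luminescence after 10 min lysis, RT.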

[15] = Primary qHTS for inhibitors of nuclear receptor binding SET domain protein 2 (NSD2) in an isogenic RCH-ACV NSD2 p.E1099K mutant (9B) (AID 1645876); note: % is set by controls: 0 for no effect and ±100 for the full control effect; nearly all actives have a fitted effect of over 70% in size
[16] = Primary qHTS for inhibitors of nuclear receptor binding SET domain protein 2 (NSD2) in an RCH-ACV wild type WT cells (2C) (AID 1645877); note: % is set by controls: 0 for no effect and ±100 for the full control effect; nearly all actives have a fitted effect of over 70% in size
[17] = molecular target: Phospholipid hydroperoxide glutathione peroxidase GPX4 (Homo sapiens) (UniProt P36969); experiment: Primary qHTS Assay for Inhibitors of Recombinant Selenoprotein Glutathione Peroxidase 4 (GPX4) (AID 1845192); settings: outcome: dose series up to 50 µM unless noted; note: % is set by controls: 0 for no effect and ±100 for the full control effect; nearly all actives have a fitted effect of over 65% in size
Chain of Phospholipid hydroperoxide glutathione peroxidase GPX4 (Homo sapiens) (P36969 whole entry, looked up): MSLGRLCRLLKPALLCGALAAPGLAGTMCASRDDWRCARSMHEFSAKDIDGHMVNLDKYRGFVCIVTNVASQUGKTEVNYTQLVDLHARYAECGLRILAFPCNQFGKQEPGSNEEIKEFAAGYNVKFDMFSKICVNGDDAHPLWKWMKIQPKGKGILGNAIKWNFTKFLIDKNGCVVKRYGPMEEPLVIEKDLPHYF
Outline: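 qHTS, GR-coupled: GPX4 200 nM + cpd 30 min RT → GSH 1 mM, NADPH 0.5 mM, GR 100 nM → CHP 0.5 mM start; fluor 340/450 at t0 and t15 min; no-enzyme wells as control.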

[18] = qHTS drug screen for cell cycle checkpoint inhibitors in PARPi-resistant BRCA-mutant ovarian cancer cell lines. (AID 1963452; calls by dose curve); settings: PEO1/OlaR viability, CellTiter-Glo luminescence, 96 h, stronger effect = lower value
Outline: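 PEO1, PEO4 and PEO1/OlaR ovarian cancer cells, 600 per well, exposed 96 h at 37C to a dilution series. Viability read by CellTiter-Glo luminescence, normalized to DMSO and empty wells; activity summarized as Z-AUC.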

[19] = qHTS profiling for inhibitors of Plasmodium falciparum proliferation (AID 504749);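 note: 0% = DMSO vehicle and full inhibition = artemisinin control; nearly all actives have a fitted effect of over 60% in size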; settings: P. falciparum in erythrocytes, SYBR Green DNA, 72 h; at 28.7 µM (top of the series); parasite line A
Outline: (§1)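 Fluorescence of SYBR Green-bound parasite DNA, read at 485/535 nm, served as the growth measure. Infected erythrocytes were cultured with compound 72 h; artemisinin (0.29 uM) and DMSO wells defined the normalization range.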

7G8 = experiment: as above; settings: P. falciparum in erythrocytes, SYBR Green DNA, 72 h; series mostly up to 28.7 µM
Outline: as §1

AA1029 = experiment: as above; settings: P. falciparum in erythrocytes, SYBR Green DNA, 72 h; series mostly up to 28.7 µM
Outline: as §1

AS120 = experiment: as above; settings: P. falciparum in erythrocytes, SYBR Green DNA, 72 h; series mostly up to 28.7 µM
Outline: as §1

ATS189 = experiment: as above; settings: P. falciparum in erythrocytes, SYBR Green DNA, 72 h; series mostly up to 28.7 µM
Outline: as §1

ATS95 = experiment: as above; settings: P. falciparum in erythrocytes, SYBR Green DNA, 72 h; series mostly up to 28.7 µM
Outline: as §1

C2A = experiment: as above; settings: P. falciparum in erythrocytes, SYBR Green DNA, 72 h; series mostly up to 28.7 µM
Outline: as §1

CP185 = experiment: as above; settings: P. falciparum in erythrocytes, SYBR Green DNA, 72 h; series mostly up to 28.7 µM
Outline: as §1

CP191 = experiment: as above; settings: P. falciparum in erythrocytes, SYBR Green DNA, 72 h; series mostly up to 28.7 µM
Outline: as §1

CP192 = experiment: as above; settings: P. falciparum in erythrocytes, SYBR Green DNA, 72 h; series mostly up to 28.7 µM
Outline: as §1

CP194 = experiment: as above; settings: P. falciparum in erythrocytes, SYBR Green DNA, 72 h; series mostly up to 28.7 µM
Outline: as §1

CP201 = experiment: as above; settings: P. falciparum in erythrocytes, SYBR Green DNA, 72 h; series mostly up to 28.7 µM
Outline: as §1

CP203 = experiment: as above; settings: P. falciparum in erythrocytes, SYBR Green DNA, 72 h; series mostly up to 28.7 µM
Outline: as §1

CP211 = experiment: as above; settings: P. falciparum in erythrocytes, SYBR Green DNA, 72 h; series mostly up to 28.7 µM
Outline: as §1

CP217 = experiment: as above; settings: P. falciparum in erythrocytes, SYBR Green DNA, 72 h; series mostly up to 28.7 µM
Outline: as §1

CP237 = experiment: as above; settings: P. falciparum in erythrocytes, SYBR Green DNA, 72 h; series mostly up to 28.7 µM
Outline: as §1

CP238 = experiment: as above; settings: P. falciparum in erythrocytes, SYBR Green DNA, 72 h; series mostly up to 28.7 µM
Outline: as §1

CP247 = experiment: as above; settings: P. falciparum in erythrocytes, SYBR Green DNA, 72 h; series mostly up to 28.7 µM
Outline: as §1

C[C@@H]1[C@H](O)[C@@H](C)/C=C/C=C/C=C/C=C/C=C/C=C/C=C/[C@H](O[C@@H]2O[C@H](C)[C@@H](O)[C@H](N)[C@@H]2O)C[C@@H]2O[C@](O)(C[C@@H](O)C[C@@H](O)[C@H](O)CC[C@@H](O)C[C@@H](O)CC(=O)O[C@H]1C)C[C@H](O)[C@H]2C(=O)O
inactive: outcome [1] | activation [2] 0.804% | activation [3] -0.187% | Potency [4] | Potency [5] | activation [7] 0.282% | max response [8] 6.84% | outcome [9] | outcome [10] | max response [11] -15.2% | max response [12] -1.04% | Potency [13] | Potency [14] | Potency [15] | Potency [16] | Potency [17] | Z-AUC [18] 1.47 | activity, negative = inhibition [19] -1.42% | Potency (7G8) | Potency (AA1029) | Potency (AS120) | Potency (ATS189) | Potency (ATS95) | Potency (C2A) | Potency (CP185) | Potency (CP191) | Potency (CP192) | Potency (CP194) | Potency (CP201) | Potency (CP203) | Potency (CP211) | Potency (CP217) | Potency (CP237) | Potency (CP238) | Potency (CP247)
1.65: Z-AUC ([18]; measured here: PEO1 parental Z-AUC)
active: Potency [6] 42.2 µM
1.61: Z-AUC ([18]; measured here: PEO4 Z-AUC)
